Compounds without any hit were thinned out: in the full panel of roughly 83,000, 20% have a hit.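 Results are percent growth after 48 hours of single-concentration exposure. 100 means growth as in untreated cells, lower positive values show inhibition; negative values down to -100 show cell death.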 Unmarked numbers belong to inactive results. Calls of active or inactive are those of the source. The calls were made as follows: active = growth percent below 10; inactive = the rest.
Assays:
Assay in all cases: NCI-60 one-dose screen, 48 h (100 = growth as untreated, 0 = no growth, -100 = all killed)
Conditions in all cases: 10 µM unless noted
[1] = system: NCI-H23 lung
[2] = system: NCI-H226 lung
[3] = system: NCI-H322M lung
[4] = system: HOP-62 NSCLC
[5] = system: NCI-H460 lung
[6] = system: HOP-92 NSCLC
[7] = system: NCI-H522 lung
[8] = system: A549/ATCC NSCLC
[9] = system: 786-0 renal
[10] = system: COLO 205 colon

## OCCn1cc(-c2nc(-c3c[nH]c4ncccc34)cs2)c2ccccc21
[1]
  growth: 71.9%
[2]
  growth: 58%
[3]
  growth: 74.8%
[4]
  growth: 74.7%
[5]
  growth: 78.6%
[6]
  growth: 58%
[7]
  growth: 58.6%
[8]
  growth: 77.5%
[9]
  growth: 95.1%
[10]
  growth: 85.9%

## CCCC/C(CC)=N\NS(=O)(=O)c1ccc([N+](=O)[O-])cc1
[1]
  growth: 95.9%
[2]
  growth: 93.4%
[3]
  growth: 109%
[4]
  growth: 96.7%
[5]
  growth: 105%
[6]
  growth: 91.6%
[7]
  growth: 90.9%
[8]
  growth: 89.1%
[9]
  growth: 103%
[10]
  growth: 105%

## O=S(=O)(Nc1ccc(F)cc1F)c1ccc(-c2cnc(C3CC3)o2)cc1
[1]
  growth: 38%
[2]
  growth: 64.3%
[3]
  growth: 47.4%
[4]
  growth: 39.7%
[5]
  growth: 16.3%
[6]
  growth: 44.4%
[7]
  growth: 13.4%
[8]
  growth: 41.5%
[9]
  growth: 44%
[10]
  growth: 16.2%

## O=C(CSc1nc2sc3c(c2c(=O)n1-c1ccccc1)CCCCC3)N/N=C/c1cccc([N+](=O)[O-])c1
[1]
  growth: 54.4%
[2]
  growth: 94.4%
[3]
  growth: 79%
[4]
  growth: 53%
[5]
  growth: 19.6%
[6]
  growth: 73.2%
[7]
  growth: 53.5%
[8]
  growth: 27.8%
[9]
  growth: 80.7%
[10]
  growth: 89.1%

## C#CCOc1cccc(Nc2ncnc3ccc(NC(=O)C=C)cc23)c1
[1]
  growth: 65.4%
[2]
  growth: 61.8%
[3]
  growth: 2% (active)
[4]
  growth: 58.4%
[5]
  growth: 81.2%
[6]
  growth: 14.7%
[7]
  growth: 15.9%
[8]
  growth: 34.2%
[9]
  growth: 35.2%
[10]
  growth: 68.4%

## CCCCCCCC[C@@H]1N[C@@H](C(=O)OC)Cc2c1[nH]c1ccccc21
[1]
  growth: 92.1%
[2]
  growth: 92.5%
[3]
  growth: 99.7%
[4]
  growth: 103%
[5]
  growth: 102%
[6]
  growth: 89.5%
[7]
  growth: 86.6%
[8]
  growth: 104%
[9]
  growth: 96.2%
[10]
  growth: 113%

## COC(=O)c1c2c(c(C)[n+]([O-])c1C)C(=O)C(NCc1cccc(OC)c1)=CC2=O
[1]
  growth: 25.4%
[2]
  growth: 83.2%
[3]
  growth: 22.6%
[4]
  growth: 53.2%
[5]
  growth: 14.6%
[6]
  growth: 54.5%
[7]
  growth: 10.8%
[8]
  growth: 12.9%
[9]
  growth: 54.3%
[10]
  growth: -63.4% (active)

## CS(=O)(=O)Nc1cc(-c2ccc3ncnc(Nc4ccc5c(cnn5Cc5cccc(F)c5)c4)c3c2)cnc1Cl
[1]
  growth: 10.4%
[2]
  growth: 20.8%
[3]
  growth: -5.63% (active)
[4]
  growth: 9.82% (active)
[5]
  growth: 22.8%
[6]
  growth: -20.1% (active)
[7]
  growth: -11% (active)
[8]
  growth: 23.6%
[9]
  growth: 13.3%
[10]
  growth: -20.2% (active)

## CCC1=C[C@@H]2C[C@]3(C(=O)OC)c4[nH]c5ccccc5c4CC[N@+](CC(=O)Nc4cc5c(cc4OC)N(C)[C@H]4[C@@](O)(C(=O)OC)[C@H](OC(C)=O)[C@]6(CC)C=CCN7CC[C@]54[C@@H]76)(C2)[C@H]13
[1]
  growth: 104%
[2]
  growth: 98.7%
[3]
  growth: 102%
[4]
  growth: 99.5%
[5]
  growth: 109%
[6]
  growth: 88%
[7]
  growth: 92.4%
[8]
  growth: 100%
[9]
  growth: 99.1%
[10]
  growth: 104%

## O=C(NCc1ccc(Cl)cc1Cl)C1CCC(=O)N1c1cccs1 (stereo not given)
[1]
  growth: 91%
[2]
  growth: 103%
[3]
  growth: 104%
[4]
  growth: 92.9%
[5]
  growth: 104%
[6]
  growth: 103%
[7]
  growth: 76.8%
[8]
  growth: 86.3%
[9]
  growth: 94%
[10]
  growth: 96.8%

## C1CCC([PH+](C2CCCCC2)C2CCCCC2[PH+](C2CCCCC2)C2CCCCC2)CC1.[Au].[CH-]1CCCCC1C1CCCC[N-]1 (stereo not given)
[1]
  growth: -31% (active)
[2]
  growth: -35.1% (active)
[3]
  growth: -52% (active)
[4]
  growth: -39.9% (active)
[5]
  growth: -69.8% (active)
[6]
  growth: -38.5% (active)
[7]
  growth: -51% (active)
[8]
  growth: -56.8% (active)
[9]
  growth: -64.6% (active)
[10]
  growth: -62% (active)

## CCOCCNC1=C(Cl)C(=O)c2ccccc2C1=O
[1]
  growth: 80.7%
[2]
  growth: 121%
[3]
  growth: 108%
[4]
  growth: 110%
[5]
  growth: 94.9%
[6]
  growth: 127%
[7]
  growth: 82.9%
[8]
  growth: 101%
[9]
  growth: 105%
[10]
  growth: 130%

## COc1cc2oc(-c3cccc(NC(=O)c4ccccc4)c3)cc(=O)c2c(OC)c1OC
[1]
  growth: 72.9%
[2]
  growth: 81.4%
[3]
  growth: 83.8%
[4]
  growth: 78.4%
[5]
  growth: 78.7%
[6]
  growth: 47.6%
[7]
  growth: 49.3%
[8]
  growth: 68.9%
[9]
  growth: 78.1%
[10]
  growth: 84.4%
